Screening data (PubChem BioAssay)
FAK inh = FAK kinase inhibitors, primary screen, biochemical | Focal adhesion kinase 1 (Homo sapiens), Q05397 | biochemical FAK kinase activity assay | inhibition, %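 (tested at 7 µM)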 | 97,000 tested, 0.84% active; in the data active = inhibition above about 19%
PLK1 inh = human PLK1 kinase inhibitors, primary screen, biochemical, TR-FRET; Serine/threonine-protein kinase PLK1 (Homo sapiens), P53350; recombinant PLK1 kinase, TR-FRET peptide phosphorylation; inhibition, % at 10 µM; 97,000 tested, 0.53% active;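 active = inhibition of 50% or more in the single-concentration screen; inactive = inhibition below 50%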
Target sequence (P53350 whole entry, looked up): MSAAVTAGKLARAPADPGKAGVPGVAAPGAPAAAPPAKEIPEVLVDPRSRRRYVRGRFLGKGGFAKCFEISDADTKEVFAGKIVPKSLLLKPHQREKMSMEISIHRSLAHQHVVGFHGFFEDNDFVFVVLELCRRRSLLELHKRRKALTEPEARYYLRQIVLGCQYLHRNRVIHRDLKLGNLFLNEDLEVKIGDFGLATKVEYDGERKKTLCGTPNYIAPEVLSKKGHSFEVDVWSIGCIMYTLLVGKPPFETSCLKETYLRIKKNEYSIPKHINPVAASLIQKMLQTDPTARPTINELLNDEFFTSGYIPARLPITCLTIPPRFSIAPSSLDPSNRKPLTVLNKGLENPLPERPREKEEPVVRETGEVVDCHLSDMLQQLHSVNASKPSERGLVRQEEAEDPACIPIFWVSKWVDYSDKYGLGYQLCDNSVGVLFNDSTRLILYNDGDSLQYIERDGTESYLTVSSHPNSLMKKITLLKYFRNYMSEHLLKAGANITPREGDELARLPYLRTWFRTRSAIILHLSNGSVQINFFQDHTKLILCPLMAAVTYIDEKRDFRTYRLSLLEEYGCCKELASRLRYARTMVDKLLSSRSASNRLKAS
PTPN22 inh 2 = PTPN22 phosphatase inhibitors, primary screen, biochemical, DiFMUP fluorescence, 2 µM; Tyrosine-protein phosphatase non-receptor type 22 (Homo sapiens), Q9Y2R2; inhibition, % at 2 µM; 96,000 tested, 0.21% active; AID 640, 2007; recombinant LYP catalytic domain;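 active = inhibition at 2 µM at or above a set limit, the screen mean plus 3 SD, cut at about 24% in these data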
PLK1 PBD inh = Plk1 polo box domain binding inhibitors, primary screen, biochemical, fluorescence polarization. Plk1 PBD phosphopeptide binding. inhibition, %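 (tested at about 20 µM)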. AID 693, 2007. 97,000 tested, 0.13% active; in the data active = inhibition above about 34%, passing the limit was not always enough
EphB4 ephrin blk = EphB4-ephrin-B2 interaction antagonists, primary screen, biochemical, TNYL-RAW peptide probe, fluorescence polarization | Ephrin type-B receptor 4 (Homo sapiens), P54760 | EphB4 LBD / TNYL-RAW-Alexa532 peptide | inhibition, % at 7 µM | 97,000 tested, 0.15% active | AID 720, 2007;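 active = inhibition above the screen-wide mean inhibition plus 3 SD, cut at about 15% in these data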
LYP act = LYP phosphatase activators, primary screen, biochemical, DiFMUP fluorescence, 2 µM; Tyrosine-protein phosphatase non-receptor type 22 (Homo sapiens), Q9Y2R2; 96,000 tested, 0.11% active; recombinant LYP; 0 = plate median, 100 = signal doubled; activation, % at 2 µM;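 active = activation at 2 µM above a set limit, the mean plus 5 SD, cut at about 37% in these data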
PLK1 inh conf = PLK1 kinase activity inhibitors, confirmation, biochemical, TR-FRET, duplicate runs; shares compounds with PLK1 inh; recombinant PLK1 kinase, TR-FRET peptide phosphorylation; inhibition, % at 10 µM; 210 tested, 20% active; AID 744, 2007;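 active = inhibition at or above 50% in each of two repeat confirmation tests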
Plk1 interf = compound interference with Plk1 assay readout, artefact control for Plk1 kinase inhibitor project, biochemical, TR-FRET, compound added post-reaction; 210 tested, under 10 active; shares compounds with PLK1 inh; inhibition (interference), % at 10 µM;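 active = both duplicate runs show 50% or greater inhibition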
Numbers stand for hits; 0 = inactive; - = no result given; [ ] = dose if it differs, or a comment. Hits are enriched below; roughly 1.7% of the tested compounds scored in any of these assays.

SMILES	FAK inh	PLK1 inh	PTPN22 inh 2	PLK1 PBD inh	EphB4 ephrin blk	LYP act	PLK1 inh conf	Plk1 interf
Nc1[nH]ncc1C(=O)Nc1cccc(C(F)(F)F)c1	0	78	0	0	0	0	75	0
Nc1ncnc(Nc2ccccc2C(F)(F)F)n1	0	72	0	0	0	0	70	0
O=S1(=O)c2cccc3cccc(c23)N1Cc1nnc(-c2ccccc2Br)o1	0	0	0	0	16	0	-	-
COC(=O)CSc1nc2cc(OC)ccc2cc1C#N	0	87	0	0	0	0	0	0
CCCc1nc2oc3cc(OC)ccc3c(=O)c2c(=O)n1Cc1ccco1	0	0	0	0	0	0	-	-
CCc1nc2n[nH]c(N)c2c2c1CSC(C)(C)C2	0	77	0	0	0	0	72	0
CCOC(=O)c1cn(-c2nc(-c3ccc(Cl)c(Cl)c3)cs2)c2c(F)c(N3CCOCC3)c(F)cc2c1=O	0	0	28	0	0	0	-	-
C/C(CCc1ccc2c(c1)OCO2)=N\N=C1\NC(=O)CC(C(=O)Nc2ccc(Cl)cc2)S1 (centres undefined)	0	0	0	0	0	0	-	-
COc1cc(C2C(C(=O)OC(C)C)=C(C)Nc3ncnn32)cc(OC)c1OC (centres undefined)	0	81	-	0	0	-	0	0
CCCCNC(=O)NS(=O)(=O)c1ccc(NS(=O)(=O)c2ccccc2)cc1	0	0	0	0	0	0	-	-
CC(NC(=O)c1ccco1)c1ccc2c(c1)OCCO2 (centres undefined)	0	0	0	0	0	0	-	-
CCOC(=O)c1c(NC(=O)c2ccco2)n(C2CCCCC2)c2nc3ccccc3nc12	0	0	0	0	0	0	-	-
CCCSc1nnc(-c2c[nH]c3ccccc23)n1C	0	64	-	0	0	-	-	-
O=C1CC(=C2c3ccccc3-c3ccccc32)C(=O)N1CCCCN1CCN(c2ccccc2)CC1	0	0	45	0	0	0	-	-
CCn1c(SCC(=O)N2CCOCC2)nc(O)cc1=O	0	71	-	0	0	-	0	0
O=C(COc1ccc(F)cc1)Nc1nnc(-c2ccncc2)s1	0	0	0	0	0	0	-	-
CCC(C)NC(=O)C1CCN(S(=O)(=O)c2ccc(OC)cc2)CC1 (centres undefined)	0	0	0	0	0	0	-	-
O=C(CCc1ccccc1)N1CCN(CCO)CC1	0	74	-	0	0	-	0	0
CN(Cc1cccs1)C(=O)COc1ccc(-c2nnco2)cc1	0	0	0	0	0	0	-	-
Cc1ccc2c(c1)C(c1ccccc1)N(C(=O)C(C)C)CC(=O)N2 (centres undefined)	0	71	-	0	0	-	0	0
COc1cc(/C=C(\C#N)c2[nH]nc(N)c2C#N)cc(OC)c1O	0	78	0	0	0	0	66	0
O=C(COc1ccc(S(=O)(=O)N2CCCCC2)cc1)NCc1cccnc1	0	0	0	0	0	0	-	-
COc1ccc(-c2cc3nc[nH]c(=O)c3s2)cc1	0	0	0	0	0	0	-	-
O=C(Nc1ccncc1)C1CCCN(S(=O)(=O)c2cccc3cccnc23)C1 (centres undefined)	0	0	0	0	0	0	-	-
CC(C)CNC(=O)CN(C1CCCCC1)S(=O)(=O)c1ccccc1	0	0	0	0	0	0	-	-
SMILES	FAK inh	PLK1 inh	PTPN22 inh 2	PLK1 PBD inh	EphB4 ephrin blk	LYP act	PLK1 inh conf	Plk1 interf
CC(NC(=O)C1CCCN(C(=O)N(C)C)C1)c1ccccc1 (centres undefined)	0	0	0	0	0	0	-	-
O=C(CSc1nc2ccccc2c2nc3ccccc3n12)NCc1ccco1	0	0	30	0	0	0	-	-
CCCn1c(SCC(=O)N2CCN(S(=O)(=O)c3ccc(Cl)cc3)CC2)n[nH]c1=O	0	0	0	0	0	0	-	-
COc1cc(-c2nnc(SCc3cc(=O)oc4cc(O)c(O)cc34)o2)cc(OC)c1OC	0	77	31	0	0	0	0	0
Cc1nn2c(=O)cc(CSc3nc4ccccc4[nH]3)nc2s1	0	74	-	0	0	-	0	0
O=c1[nH]cnc2cc(-c3ccccc3)sc12	0	80	0	0	0	0	73	0
O=Nc1c(O)n(Cc2ccc(Cl)c(Cl)c2)c2ccccc12	0	0	0	0	0	0	-	-
Cn1c(N2C(=O)CC(Cc3ccccc3)C2=O)nc2ccccc21 (centres undefined)	0	0	0	0	0	0	-	-
COC(=O)c1ccccc1NC(=O)CSc1nc(N)cc(N)n1	0	71	-	0	0	-	0	0
COc1ccccc1OCc1nnc(SCC(=O)NCc2ccco2)n1Cc1ccco1	0	0	26	0	0	0	-	-
CCOC(=O)C[n+]1c(C)ccc2c1CCC2	0	0	0	0	0	0	-	-
CC(=O)Nc1ccc(C(=O)CSc2ncn(-c3ccccc3)n2)cc1	0	84	0	0	0	0	0	0
CCOc1ccc(-c2nc(CSCC(=O)N3CCN(C(=O)c4ccco4)CC3)c(C)o2)cc1	0	74	-	0	0	-	0	0
O=C1c2ccccc2C(=O)N1CCN1CCc2ccccc21	0	0	0	0	0	0	-	-
O=C(CSc1ncn(-c2ccccc2)n1)Nc1nccs1	0	0	0	0	0	0	-	-
CCn1c(=S)sc2c(=O)[nH]c(C)nc21	0	58	0	0	0	0	-	-
Cn1c(SCC(=O)NCc2ccco2)nc2ccccc2c1=O	0	0	0	0	0	0	-	-
CCCOC(=O)C1=C(C)OC23OC(N)=C(C#N)C12C(=O)c1ccccc13 (centres undefined)	0	0	0	0	0	0	-	-
COCCNC(=O)CS(=O)Cc1nc(-c2ccc(Cl)cc2)oc1C (centres undefined)	0	0	0	0	0	0	-	-
COc1ccc(S(=O)(=O)Cc2ccc(C(=O)N3CCN(c4cccc(C)c4)C(C)C3)o2)cc1 (centres undefined)	0	73	-	0	0	-	0	0
CC1Cc2ccccc2N1C(=O)c1cnc2n(c1=O)CCS2 (centres undefined)	0	70	-	0	0	-	0	0
O=C(CCN1C(=O)c2ccccc2C1=O)Oc1ccc2ccccc2c1	0	0	75	0	0	0	-	-
Cc1ccc(-c2nc(CS(=O)CC(=O)NCCCN3CC(C)CC(C)C3)c(C)o2)cc1 (centres undefined)	0	76	-	0	0	-	0	0
